According to PubChem BioAssay AID624330 (Southern Research Specialized Biocontainment Screening …, 2012):
The whole screen tested about 340,000 compounds, of which about 2,100 (0.62%) were called active.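 The calls were made as follows: active = first-screen hits whose inhibition reached a set limit at any dose in the follow-up dose series; inconclusive = inhibition above the set first-screen limit but never retested; inactive = the rest.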 A selection follows. Measured potencies and affinities stand elsewhere.

molecular target: Rac GTPase-activating protein 1 (Homo sapiens) (UniProt Q9H0H5); assay: blockers of MgcRacGAP-driven Rac1 GTP hydrolysis – biochemical, ADP Hunter fluorescence, primary and confirmatory, confirmation (AID 624330); settings: MgcRacGAP-stimulated Rac1 GTP hydrolysis, at 30 µM, stronger effect = higher value, GST-tagged Rac1 F28L mutant substrate;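 also: fluorescence reports GDP produced by GAP-driven GTP hydrolysis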
Sequence (Q9H0H5 whole entry, looked up): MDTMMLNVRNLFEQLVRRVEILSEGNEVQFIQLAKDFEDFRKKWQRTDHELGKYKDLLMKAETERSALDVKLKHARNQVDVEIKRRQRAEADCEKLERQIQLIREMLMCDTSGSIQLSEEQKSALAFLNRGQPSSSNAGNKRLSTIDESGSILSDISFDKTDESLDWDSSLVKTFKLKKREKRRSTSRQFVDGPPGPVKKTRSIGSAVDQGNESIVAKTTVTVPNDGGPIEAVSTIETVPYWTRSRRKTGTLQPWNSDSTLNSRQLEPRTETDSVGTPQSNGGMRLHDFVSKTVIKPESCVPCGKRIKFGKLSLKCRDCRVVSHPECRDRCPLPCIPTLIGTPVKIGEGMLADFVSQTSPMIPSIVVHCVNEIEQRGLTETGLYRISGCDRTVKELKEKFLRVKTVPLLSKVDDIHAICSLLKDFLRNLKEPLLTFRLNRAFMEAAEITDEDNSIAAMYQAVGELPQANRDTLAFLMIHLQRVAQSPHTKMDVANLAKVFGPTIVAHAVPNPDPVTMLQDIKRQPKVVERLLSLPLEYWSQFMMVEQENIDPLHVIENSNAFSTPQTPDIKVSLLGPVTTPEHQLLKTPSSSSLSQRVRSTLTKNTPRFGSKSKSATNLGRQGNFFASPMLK

inhibition, inactive:
Cc1ccc(C(C(=O)NC2CCCCC2)N(Cc2ccco2)C(=O)Cc2c[nH]c3ccccc23)o1 (centres undefined) 9.31%
COc1cc(OC)cc(C(=O)NCCCN2CCOCC2)c1 5.65%
CCc1c(C)nc(SCC(=O)N2CCCCC2)[nH]c1=O 0.74%
O=C1c2ccccc2C(=O)N1CCCCSc1nnc(-c2ccc(OC(F)F)cc2)o1 -1.82%
CC(CNC(=O)Cn1ccc(N)nc1=O)c1ccccc1 (centres undefined) -5.59%
Cc1ccc(/C=C2/C(=N)N3N=C(CC(=O)N4CCCC4)SC3=NC2=O)cc1 1.49%
COc1ccc(/C=C2\C(=N)N3N=C(CC(=O)N4CCOCC4)SC3=NC2=O)cc1 5.52%
CCN(CC)c1ccc(/C=C2\C(=N)N3N=C(CC(=O)N4CCOCC4)SC3=NC2=O)cc1 5.98%
COc1cc(/C=C2\C(=N)N3N=C(S(C)(=O)=O)SC3=NC2=O)ccc1OS(=O)(=O)c1ccc(C)cc1 23.8%
COc1cc(/C=C2/C(=N)N3N=C(CC(=O)N4CCOCC4)SC3=NC2=O)ccc1OCc1ccccc1 11.5%
Cc1ccc(/C=C2\C(=N)N3N=C(CC(=O)N4CCCCC4)SC3=NC2=O)cc1 7.03%
CSc1ccc(/C=C2\C(=N)N3N=C(CC(=O)N4CCOCC4)SC3=NC2=O)cc1 -13.1%
COc1cc(/C=C2/C(=N)N3C(=NC2=O)SN=C3S(C)(=O)=O)ccc1OS(=O)(=O)c1ccc(C)cc1 11.8%
CCCc1nc(NC(=O)c2ccccc2)nc(NC(=O)c2ccccc2)n1 3.82%
Cc1nc(-c2ccccc2)cc(-c2ccccc2)n1 12.4%
CN1CCN(/N=C/c2ccc(Cl)c(Cl)c2)CC1 -7.71%
Cc1ccc(-c2nc3sc4c(c3c(=O)n2N)CC(C)(C)OC4)cc1 3.06%
CCO[C@H]1OC(C(=O)NC2CC2)=C[C@@H](c2ccc3c(c2)OCO3)[C@@H]1CCCO 6.42%
CCCCc1ccc(/C=C2\C(=O)ON=C2c2ccccc2)s1 2.22%
CSc1nc2sc3c(c2c(=O)n1C)CCC3 15.1%
O=C(O)c1ccccc1C(=O)Nc1ccc(Nc2ccc([N+](=O)[O-])cc2[N+](=O)[O-])cc1 15.6%
COc1ccccc1N1C(=O)C2C3CC(c4ccccc4)C(C3)C2C1=O (centres undefined) 7.95%
O=C(O)CCNS(=O)(=O)c1ccc2c(c1)OCCCO2 9.26%
Cc1ccc(Cl)c(NC(=O)CN2C(=O)C(C)N(c3ccc(F)cc3)C2=O)c1Cl (centres undefined) 15.2%
Cc1ccc(N2CC(C(=O)Nc3ccc(N4CCOCC4)cc3)CC2=O)cc1C (centres undefined) 1.23%
Cc1ccc(N2CC(C(=O)Nc3ccc4c(c3)OCCO4)CC2=O)cc1C (centres undefined) 10.2%
CC1CCc2sc(C(=O)NC3CCN(Cc4ccccc4)CC3)cc2C1 (centres undefined) 3.25%
Cc1nsc(Nc2ccccc2)c1C#N 4.71%
CSc1nsc(/C=C/Nc2ccc(Cl)cc2)c1C#N 6.16%
Cc1nsc(Nc2ccc([N+](=O)[O-])cc2)c1C#N 2.18%
N#Cc1c(Nc2ccccc2)sc(C(=O)c2ccccc2)c1N -10.7%
Cn1ncc2c(Nc3cc(Cl)cc(Cl)c3)ncnc21 11.1%
CN(CC(=O)Nc1ccccc1Cl)C(=O)COC(=O)c1ccccc1[N+](=O)[O-] 11.2%
Cc1cccc(CCN2CCN=C2Nc2ccccc2)c1 10.2%
CCNS(=O)(=O)c1ccc(NC(=O)c2cccnc2)cc1 -7.35%
C=CCOc1ccc(/C=N/NC(=O)C2CCCC2)cc1OCC 7.59%
COc1ccc(/C=N/NC(=O)c2cc(C3CC3)[nH]n2)cc1OC 7.5%
COc1ccc(/C=N/NC(=O)c2ccc(=O)n(C)c2)cc1OC 11.2%
CCOc1cc(/C=N/NC(=O)C2CCCC2)ccc1OC(C)C 7.91%
COc1cc(/C=N/NC(=O)C2CCN(CC(O)COCc3ccccc3)CC2)cc(OC)c1OC (centres undefined) -0.29%
CCOc1cccc(/C=N/NC(=O)c2cc(C3CC3)[nH]n2)c1O 9.09%
Cn1cc(C(=O)N/N=C/c2cccc(O)c2)ccc1=O 7.64%
CCOc1ccc(/C=N/NC(=O)C2CC2)cc1OC 4.39%
COc1cc(/C=N/NC(=O)c2ccc(NC(=O)C3CCCCC3)cc2)ccc1O 8.05%
COc1cc(/C=N/NC(=O)c2ccc(NC(=O)C3CC3)cc2)ccc1OC(C)=O 7.67%
CCn1cc(/C=C(\NC(=O)c2ccccc2)C(=O)NCCCN2CCOCC2)c2ccccc21 13%
COc1ccc(/[N+]([O-])=C/c2ccco2)cc1 9.73%
CC(C)CNC(=O)NC(=O)COC(=O)c1cc(F)cc(F)c1 2.44%
CCn1c(SCC(=O)N/N=C/c2ccc(O)c(OC)c2)nc2ccccc21 12%
CC(=NNC(=O)CSc1nc2ccccc2o1)c1ccco1 3.04%
C/C(=N/NC(=O)CSc1nc2ccccc2n1C)c1ccncc1 8.72%
C/C(=N/NC(=O)CSc1nc2ccccc2n1C)c1ccco1 7.14%
COc1cc(/C=N/NC(=O)CSc2nc3ccccc3n2C)cc(OC)c1OC -9.37%
C/C(=N\NC(=O)CSc1nc2ccccc2o1)c1cccc(O)c1 10.7%
COc1ccccc1C(=O)NC(CCSC)C(=O)NCC(c1ccco1)N(C)C (centres undefined) 10.1%
O=C(O)c1ccc(N2CCS(=O)(=O)CC2)cc1 2.19%
CON(C)c1nc(NCC(C)C)nc(OCC#N)n1 -6.48%
CCn1c(=O)c2cc(C(=O)N3CCN(C)CC3)sc2c2ccccc21 7.75%
COc1ccc(NC(=O)CC2S/C(=N\c3nccs3)N(C)C2=O)cc1 (centres undefined) 13.7%
COc1cc2nncc(SC)c2cc1OC 8.55%
CCCn1c(SCC(=O)N(CC)c2c(N)n(Cc3ccccc3)c(=O)[nH]c2=O)nnc1-c1ccncc1 -0.81%
COc1ccc(OCCCC(=O)NCCc2ccc(OC)c(OC)c2)cc1 5.19%
CCC(=O)Nc1cc(C(F)(F)F)ccc1N1CCOCC1 -1.84%
O=C(CNCc1cccnc1)Nc1cc(C(F)(F)F)ccc1N1CCOCC1 28.2%
O=C(c1cc(Br)c[nH]1)N1CCSCC1 9.76%
COc1ccc(CN2CCN(C3CCOCC3)CC2CCO)c(C)c1C (centres undefined) 13%
COc1cc(C2=NOC(C(=O)N3CCOCC3)C2)cc(OC)c1OC (centres undefined) 7.04%
OCCN1CCN(CCCN2c3ccccc3Sc3ccc(C(F)(F)F)cc32)CC1 3.74%
OCCN1CCN(C(=S)Nc2cccc(C(F)(F)F)c2)CC1 24%
C[C@@H]1CN([C@@H](C)CO)C(=O)c2cc(Br)cnc2O[C@H]1CN(C)C(=O)CCN1CCCCC1 14.8%
O=[N+]([O-])c1cc(Cl)cc(/C=N/NC(=S)Nc2cc(S(=O)(=O)N3CCOCC3)ccc2Cl)c1O 10%
S=C(N/N=C/c1ccc(Cl)cc1)N1CCOCC1 0.9%
O=S(=O)(c1ccc(Cl)c(NC(=S)N/N=C/c2c(F)cccc2F)c1)N1CCOCC1 9.48%
Cc1ccc(/C=N/NC(=S)N2CCOCC2)cc1 4.05%
N#Cc1ccccc1NS(=O)(=O)c1cc2c3c(c1)CCC(=O)N3CCC2 -1.72%
COc1cc(NC(=O)CCN2CCN(CCO)CC2)cc(OC)c1 4.08%
OC(CNCC1COc2ccccc2O1)COc1ccc(Cl)cc1 (centres undefined) 6.5%
OC(CNCC1COc2ccccc2O1)COc1ccccc1F (centres undefined) 8.38%
Cc1ccc2nc(C)cc(C(=O)N3CCCC(CO)(Cc4ccccc4C)C3)c2c1 (centres undefined) 8.23%
CN(C)c1ccc(CN(C)C2CCCCC2)cc1 7.28%
CN(C)c1ccc(CCc2ccc(N)cc2)cc1 31.6%
COc1ccc(C(CCNCc2ccc(OC(C)C)cc2)c2ccccc2OC)cc1 (centres undefined) 7.13%
O=C1NC(=Nc2ccccc2)S/C1=C\c1ccccc1 3.51%
CCc1ccc(N=C2NC(=O)/C(=C/c3cc(OC)c(O)c(OC)c3)S2)cc1 14.6%
Cc1c(N2C(=O)/C(=C/c3ccccc3)SC2=S)c(=O)n(-c2ccccc2)n1C 6.19%
Cc1c(N=C2C(=O)Nc3ccccc32)c(=O)n(-c2ccccc2)n1C 1.01%
COc1cc(/C=C2\SC(=Nc3ccc(O)cc3)NC2=O)cc(OC)c1O 27.1%
Cc1c(N2C(=O)/C(=C\c3ccccc3O)SC2=S)c(=O)n(-c2ccccc2)n1C 3.93%
Cn1c(SCC(=O)NCc2cccs2)nnc1-c1ccncc1 5.96%
O=C(NCc1cc(C(F)(F)F)ccc1Cl)c1cccc2c1C(=O)c1ccc(N3CCCCC3)cc1S2(=O)=O 5.32%
COC(=O)C1CC2=C(CCCC2=O)NC1=O (centres undefined) 5.59%
COc1ccc(O)c(-c2cc(-c3cccc(Br)c3)n[nH]2)c1 10.7%
COc1ccc(NC(=O)C2CCN(C(=O)Cc3ccccc3)CC2)c(OC)c1 8.8%
C/C(=N\NS(C)(=O)=O)c1ccc(C)cc1 5.59%
